Assay [1] can be described thus: NCI Yeast Anticancer Drug Screen. Data for the rad50 strain (AID 155).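 Further: 0% = growth of vehicle-only cultures of the same strain.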 As to conditions: S. cerevisiae rad50 strain growth inhibition, stronger effect = higher value. In outline: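 Cells are treated with compound, grown, and their growth is then scored against vehicle-only cultures of the same repair-deficient yeast strain.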
Assay [2] in a line: NCI Yeast Anticancer Drug Screen. Data for the mec2-1 strain (AID 157). As to conditions: S. cerevisiae mec2-1 strain, stronger effect = higher value. The procedure, abridged: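 Growth inhibition is read against vehicle-treated controls after compound exposure of the mec2-1 yeast strain, which is defective in DNA damage repair or cell cycle control.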
Assay [3] is described as follows: NCI Yeast Anticancer Drug Screen. Data for the sgs1 mgt1 strain (AID 161).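 Further: 0% = growth of cultures given vehicle only.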 The following applies: S. cerevisiae sgs1 mgt1 strain, stronger effect = higher value. The procedure, abridged:
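Percent growth inhibition was derived by comparing compound-exposed mutant yeast with vehicle-exposed cultures. The strain carries alterations in DNA damage repair.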

The nature of assay [4]: NCI Yeast Anticancer Drug Screen. Data for the cln2 rad14 strain (AID 165).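 Further: 0% = growth equal to vehicle treated cultures.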 The following applies: S. cerevisiae cln2 rad14 strain, stronger effect = higher value. In outline:
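Growth inhibition, relative to vehicle-treated controls, is the read-out. The test organism is a yeast strain with defined genetic alterations, cln2 rad14.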

Assay [5] can be described thus: NCI Yeast Anticancer Drug Screen. Data for the bub3 strain (AID 167). The following applies: S. cerevisiae bub3 mutant strain, stronger effect = higher value. The procedure, abridged: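 Part of a panel of yeast mutants defective in DNA damage repair or cell cycle regulation. Each strain is grown with compound, and inhibition is calculated relative to solvent-treated cultures.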

Assay [6] in a line: NCI Yeast Anticancer Drug Screen. Data for the mlh1 rad18 strain (AID 175). As to conditions: S. cerevisiae mlh1 rad18 strain growth inhibition, stronger effect = higher value. In outline: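 Cells of a genetically altered yeast strain, deficient in DNA damage repair, were treated with compound. Their growth was then compared with that of vehicle-treated cultures to give inhibition.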
Setting [7] is: at 5.0 µM (retest, dose inferred, filed as 0.5).
Setting [8] is: at 50.0 µM (retest, dose inferred, filed as 5.0).

Structures are written as SMILES. The panel holds about 79,000 compounds, 15% with a hit somewhere; the sample as a whole holds those more often. A number with no mark means an inactive call. Activity calls are given as the source filed them. No stated cut-off is given here; in the data, active means growth inhibition above about 70%; inactive means the rest.

As to `S=C=NCCc1ccccc1`, the growth inhibition in assay [1] (setting [7]) is -12%; in assay [1] (setting [8]) it was 21%; in assay [1] (at 50.0 µM), 72% (active); in assay [2] (setting [7]), -13%; in assay [2] (setting [8]), 18%; in assay [2] (at 50.0 µM), 48.4%. For the same compound, the growth inhibition in assay [3] (setting [7]) is -5%; in assay [3] (setting [8]), -8%; in assay [3] (at 50.0 µM), 42.5%; in assay [4] (setting [7]) it was 2%; in assay [4] (setting [8]), 8%; in assay [4] (at 50.0 µM), 28.1%. Further, the growth inhibition in assay [5] (setting [7]) is 5%; in assay [5] (setting [8]), 20%; in assay [5] (at 50.0 µM), 43.8%; in assay [6] (setting [7]), -20%; in assay [6] (setting [8]), 15%; in assay [6] (at 50.0 µM), 61.6%.

As to `CN(CCCl)Cc1ccc(OCc2ccccc2)c(OCc2ccccc2)c1`, the growth inhibition in assay [1] (setting [7]) is 2%; in assay [1] (setting [8]) it was 98% (active); in assay [1] (at 50.0 µM), 99.7% (active); in assay [2] (setting [7]), -20%; in assay [2] (setting [8]) it was 99% (active); in assay [2] (at 50.0 µM) it was 99.6% (active). In addition, the growth inhibition is 0% in assay [3] (setting [7]); 99% (active) in assay [3] (setting [8]); 99.7% (active) in assay [3] (at 50.0 µM); 8% in assay [4] (setting [7]); 98% (active) in assay [4] (setting [8]); 98.1% (active) in assay [4] (at 50.0 µM). For the same compound, the growth inhibition was 0% in assay [5] (setting [7]); 99% (active) in assay [5] (setting [8]); 99.4% (active) in assay [5] (at 50.0 µM); 3% in assay [6] (setting [7]); 99% (active) in assay [6] (setting [8]); 99.6% (active) in assay [6] (at 50.0 µM).

With `CC[C@@H](C)[C@@H]1NC(=O)C(NC(=O)C(CC(C)C)N(C)C(=O)C2CCCN2C(=O)C(C)O)C(C)OC(=O)C(Cc2ccc(OC)cc2)N(C)C(=O)C2CCCN2C(=O)C(CC(C)C)NC(=O)C(C)C(=O)C(C(C)C)OC(=O)C[C@H]1O` (stereo not given in full), the growth inhibition in assay [1] (setting [7]) is 51%; in assay [1] (setting [8]), 96% (active); in assay [1] (at 50.0 µM), 81.3% (active); in assay [2] (setting [7]), 73% (active); in assay [2] (setting [8]), 99% (active); in assay [2] (at 50.0 µM), 83.5% (active). The growth inhibition in assay [3] (setting [7]) is 58%; in assay [3] (setting [8]), 89% (active); in assay [3] (at 50.0 µM) it was 83.2% (active); in assay [4] (setting [7]), 43%; in assay [4] (setting [8]), 74% (active); in assay [4] (at 50.0 µM) it was 80.6% (active). Also, the growth inhibition in assay [5] (setting [7]) is 28%; in assay [5] (setting [8]) it was 72% (active); in assay [5] (at 50.0 µM) it was 85.2% (active); in assay [6] (setting [7]), 50%; in assay [6] (setting [8]) it was 98% (active); in assay [6] (at 50.0 µM), 79.8% (active).

Turning to `Cc1[cH-]c(=O)n(-c2ccccc2)n1.[Au+].[Au].c1ccc([PH+](c2ccccc2)c2ccccc2)cc1.c1ccc([PH+](c2ccccc2)c2ccccc2)cc1`, the growth inhibition in assay [1] (setting [7]) was 27%; in assay [1] (setting [8]), 65%; in assay [1] (at 50.0 µM), 88.8% (active); in assay [2] (setting [7]) it was 32%; in assay [2] (setting [8]), 96% (active); in assay [2] (at 50.0 µM), 90.3% (active). In addition, the growth inhibition in assay [3] (setting [7]) is 33%; in assay [3] (setting [8]) it was 93% (active); in assay [3] (at 50.0 µM), 91.5% (active); in assay [4] (setting [7]) it was 18%; in assay [4] (setting [8]) it was 65%; in assay [4] (at 50.0 µM), 88.7% (active). For the same compound, the growth inhibition in assay [5] (setting [7]) is 19%; in assay [5] (setting [8]) it was 87% (active); in assay [5] (at 50.0 µM), 89.4% (active); in assay [6] (setting [7]), 35%; in assay [6] (setting [8]), 79% (active); in assay [6] (at 50.0 µM), 83% (active).

For `COc1ccc(C[C@H]2NC[C@H](O)[C@H]2OC(C)=O)cc1`, the growth inhibition is 34% in assay [1] (setting [7]); 99% (active) in assay [1] (setting [8]); 92.5% (active) in assay [1] (at 50.0 µM); 29% in assay [2] (setting [7]); 99% (active) in assay [2] (setting [8]); 93.8% (active) in assay [2] (at 50.0 µM). For the same compound, the growth inhibition is 27% in assay [3] (setting [7]); 99% (active) in assay [3] (setting [8]); 92.3% (active) in assay [3] (at 50.0 µM); 43% in assay [4] (setting [7]); 99% (active) in assay [4] (setting [8]); 89.9% (active) in assay [4] (at 50.0 µM). Besides, the growth inhibition was 27% in assay [5] (setting [7]); 99% (active) in assay [5] (setting [8]); 92.2% (active) in assay [5] (at 50.0 µM); 51% in assay [6] (setting [7]); 98% (active) in assay [6] (setting [8]); 91% (active) in assay [6] (at 50.0 µM).

For the compound `CCOc1c(Br)cc(/C=C(\C)[N+](=O)[O-])cc1OC`, the growth inhibition in assay [1] (setting [7]) is 2%; in assay [1] (setting [8]) it was 7%; in assay [1] (at 50.0 µM), 61.9%; in assay [2] (setting [7]) it was -1%; in assay [2] (setting [8]), 9%; in assay [2] (at 50.0 µM) it was 78.5% (active). For the same compound, the growth inhibition was 6% in assay [3] (setting [7]); 9% in assay [3] (setting [8]); 87.3% (active) in assay [3] (at 50.0 µM); -1% in assay [4] (setting [7]); -3% in assay [4] (setting [8]); 93.4% (active) in assay [4] (at 50.0 µM). Besides, the growth inhibition in assay [5] (setting [7]) is -4%; in assay [5] (setting [8]), 2%; in assay [5] (at 50.0 µM) it was 72.5% (active); in assay [6] (setting [7]) it was -5%; in assay [6] (setting [8]) it was 4%; in assay [6] (at 50.0 µM), 79.7% (active).

In the case of `NNc1ccccc1`, the growth inhibition in assay [1] (setting [7]) is 13%; in assay [1] (setting [8]), 97% (active); in assay [1] (at 50.0 µM), 98.6% (active); in assay [2] (setting [7]) it was 1%; in assay [2] (setting [8]), 95% (active); in assay [2] (at 50.0 µM) it was 97.3% (active). In addition, the growth inhibition was 3% in assay [3] (setting [7]); 98% (active) in assay [3] (setting [8]); 98.8% (active) in assay [3] (at 50.0 µM); 0% in assay [4] (setting [7]); 96% (active) in assay [4] (setting [8]); 96.8% (active) in assay [4] (at 50.0 µM). In addition, the growth inhibition was 9% in assay [5] (setting [7]); 98% (active) in assay [5] (setting [8]); 96.2% (active) in assay [5] (at 50.0 µM); 15% in assay [6] (setting [7]); 98% (active) in assay [6] (setting [8]); 98.6% (active) in assay [6] (at 50.0 µM).

As to `CC(Br)C(=O)C(CCN(C)C)(c1ccccc1)c1ccc(Br)s1` (stereo not given), the growth inhibition in assay [1] (setting [7]) is -9%; in assay [1] (setting [8]), 13%; in assay [1] (at 50.0 µM), 4%; in assay [2] (setting [7]), -9%; in assay [2] (setting [8]), -6%; in assay [2] (at 50.0 µM), 0.55%. Also, the growth inhibition in assay [3] (setting [7]) is -25%; in assay [3] (setting [8]) it was 10%; in assay [3] (at 50.0 µM), 0.8%; in assay [4] (setting [7]) it was -12%; in assay [4] (setting [8]), 2%; in assay [4] (at 50.0 µM) it was 80.6% (active). Further, the growth inhibition in assay [5] (setting [7]) was -11%; in assay [5] (setting [8]), -5%; in assay [5] (at 50.0 µM), 16.1%; in assay [6] (setting [7]) it was -6%; in assay [6] (setting [8]), 14%; in assay [6] (at 50.0 µM), 11.9%.

As for `O=[As]c1ccccc1O` (stereo not given), the growth inhibition in assay [1] (setting [7]) is 1%; in assay [1] (setting [8]) it was 96% (active); in assay [1] (at 50.0 µM), 96.6% (active); in assay [2] (setting [7]), 0%; in assay [2] (setting [8]), 98% (active); in assay [2] (at 50.0 µM), 98.1% (active). Also, the growth inhibition is 2% in assay [3] (setting [7]); 98% (active) in assay [3] (setting [8]); 90.3% (active) in assay [3] (at 50.0 µM); -9% in assay [4] (setting [7]); 98% (active) in assay [4] (setting [8]); 92.2% (active) in assay [4] (at 50.0 µM). Also, the growth inhibition is -5% in assay [5] (setting [7]); 97% (active) in assay [5] (setting [8]); 97.3% (active) in assay [5] (at 50.0 µM); -1% in assay [6] (setting [7]); 98% (active) in assay [6] (setting [8]); 96.5% (active) in assay [6] (at 50.0 µM).

On to `CCC1(O)C(=O)OCc2c1cc1n(c2=O)Cc2cc3cc(C)ccc3nc2-1` (stereo not given), for which the growth inhibition in assay [1] (setting [7]) is 94% (active); in assay [1] (setting [8]), 83% (active); in assay [1] (at 50.0 µM), 82.2% (active); in assay [2] (setting [7]), 36%; in assay [2] (setting [8]), 64%; in assay [2] (at 50.0 µM), 83.9% (active). The growth inhibition was 31% in assay [3] (setting [7]); -19% in assay [3] (setting [8]); 47.1% in assay [3] (at 50.0 µM); 17% in assay [4] (setting [7]); -4% in assay [4] (setting [8]); 18.9% in assay [4] (at 50.0 µM). For the same compound, the growth inhibition was -1% in assay [5] (setting [7]); -25% in assay [5] (setting [8]); 18.8% in assay [5] (at 50.0 µM); 36% in assay [6] (setting [7]); 61% in assay [6] (setting [8]); 64.7% in assay [6] (at 50.0 µM).

Source of the values: PubChem BioAssay (NCI).
